# Shown is part of a subset that was picked to be rich in hits.
# TTR transcr act: increases transthyretin transcription. 1.3% of 92,000 active. activation, % at 16.7 µM. SH-SY5Y TTR promoter Gaussia luciferase, luminescence; 100% = recombinant luciferase protein wells;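 active = activation above the mean of all tested compounds plus 3 SD, cut at about 9.5% in these data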;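 also: cells exposed to compounds for one day before reading; 0% = median of all test compound wells on the plate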
# TTR inh HuH7: counter-screen for TTR activators: TTR transcription inhibitors in HuH7 cells. shares compounds with TTR transcr act. HuH7 TTR promoter-Gaussia luciferase reporter, luminescence. inhibition, % at 16.7 µM. 4% of 1,100 active;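 active = average inhibition above the solvent-only control wells' mean plus 3 SD, cut at about 15% in these data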;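 also: 0% = cells with DMSO only and 100% = cells with inhibitor control FD; inhibitors lower well luminescence so higher value means more inhibition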
# TTR act confirm: confirmation of human transthyretin transcription activators; 1,100 tested, under 10 active; shares compounds with TTR transcr act; AID 1117280; activation, % at 16.7 µM; SHSY5Y TTR promoter Gaussia luciferase, luminescence; 100% = purified Lucia enzyme wells, no cells;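 active = mean activation above a set limit taken from the earlier primary screen, cut at about 11% in these data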;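 also: 0% = DMSO-treated cells and 100% = recombinant Lucia luciferase without cells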
# The depositor's hits bear a star.
SMILES,TTR transcr act,others
Cc1cccc(NS(=O)(=O)c2ccc3c(c2)NC(=O)CC(=O)N3)c1,13.2*,TTR inh HuH7=-11.4;TTR act confirm=-1.4
COC(=O)Cn1ncn2c(cc3oc(C)cc32)c1=O,25.2*,TTR inh HuH7=-15.4;TTR act confirm=-0.1
CC(C)CCNC(=O)C1COC(O)(C(Cc2ccccc2)NC(=O)[C@@H](NC(=O)OCc2ccccc2)C(C)C)CN1 (stereo not given in full),-1.1,
O=C(c1cccs1)C1CCN(c2ncnc3sccc23)CC1,-3.8,
CC[C@]12c3[nH]c4cc(-c5ccco5)ccc4c3CCN1C(=O)[C@@H](CC(=O)NCCC1=CCCCC1)C[C@@H]2C(=O)N1CCN(C(=O)C2CC2)CC1,4.0,
Cc1ccc(C(=O)Nc2ccc3c(c2)CCC3)cc1,-0.3,
CCNC(=O)Nc1ccc2c(c1)C(=O)N(C)[C@H]1CC[C@@H](CC(=O)NCCN3CCCC3)O[C@@H]1CO2,1.9,
O=C(CCCCCCCCC(=O)N/N=C/c1ccco1)N/N=C/c1ccco1,0.8,
CCC(=O)Nc1cc(C)c(NC(=O)C23CC4CC(CC(C4)C2)C3)cn1,9.9*,TTR inh HuH7=-16.6;TTR act confirm=0.3
O=C1CCC[C@H]2C[C@H](NCc3cccnc3)CC[C@]23CCCN13,1.9,
COc1cccc(NC(=O)n2ccc3ccc(-c4ccc5cc[nH]c5c4)cc32)c1,-1.3,
Cn1ccs/c1=N\C(=O)Nc1ccccc1,51.7*,TTR inh HuH7=-3.4;TTR act confirm=1.3
Cc1ccccc1CN1CCCCC(NC(=O)Cc2cccs2)C1=O (stereo not given),-0.1,
CCOC(=O)c1cc2cc(OC)ccc2n1C1CCN(CCc2ccccc2)CC1,1.3,
COC(CNC(=O)[C@H](Cc1ccccc1)NC1(C(=O)NC2CCCCC2)CCC1)OC,1.3,
COCCCNCCCCOc1ccccc1-c1ccccc1,1.3,
COC(=O)C1CN(CC(C)C)CCS(=O)(=O)N1Cc1cccc(Cl)c1 (stereo not given),1.5,
C[C@H]1CN([C@@H](C)CO)S(=O)(=O)c2ccc(Br)cc2O[C@H]1CN(C)C(=O)CN(C)C,-0.5,
CN1C2=N[C@@H](c3ccc4c(c3)OCO4)CC(=O)N2/C(=C\c2ccccc2)[C@H]1c1ccccc1,0.3,
O=C(OCC#CCSc1nnc(-c2cccc3ccccc23)o1)C1CCC1,2.9,
O=C1[C@H]2[C@@H](c3ccc(F)cc3)N3C(=O)N(c4cccc(Br)c4)C(=O)[C@@]3(Cc3ccccc3)[C@H]2C(=O)N1C1CCCCC1,1.6,
O=C(CNC(=O)c1ccccc1)NCC(=O)OCC(=O)c1ccccc1Cl,1.6,
COc1ccc(CN2C(=O)CN(S(C)(=O)=O)CC2(C)c2nnnn2C2CCCCC2)cc1 (stereo not given),0.8,
O=C(NCCc1ccccc1)OCc1cn(-c2ccccc2Cl)nn1,-2.2,
Cc1nc2ccccn2c1P(=O)(c1ccccc1)c1ccccc1,1.0,
SMILES,TTR transcr act,others
CC1CCN(CC(=O)NCCc2ccc(F)cc2)CC1,-0.9,
NC(=O)NCc1ccc(F)cc1,0.0,
C[C@H]1[C@@H](N(C)C)CC[C@@]23CCCN2C(=O)CCC[C@@H]13,-0.5,
CC1=C(C(=O)N2CCCC(N3CCN(c4cccc(C(F)(F)F)c4)CC3)C2)OCCO1 (stereo not given),11.1*,TTR inh HuH7=-5.7;TTR act confirm=0.0
COc1ccc(C2CC(=O)Nc3cc(OC)c(OC)cc32)cc1 (stereo not given),0.0,
C[C@H]1C=C(C(=O)NCc2nc3ccccc3[nH]2)O[C@@H](OCCCCO)C1,8.9,
CCN1C(=O)[C@@H]2[C@@H](c3ccc(SC4CCCCC4)cc3)N3CCC[C@@]3(C(=O)OC)[C@@H]2C1=O,10.9*,TTR inh HuH7=-4.2;TTR act confirm=-0.2
O=C(NCC(c1ccccc1)c1ccccc1)[C@H](Cc1ccccc1)NC1(C(=O)NC2CCCCC2)CCCCCC1,2.4,
CCOC(=O)[C@]12CCCC=C1N(Cc1ccc(OC)cc1)C(=O)[C@@H]2CC(=O)NCCCN1CCCC1=O,0.7,
COc1ccc(S(=O)(=O)NC2CCN(C#N)CC2)cc1,3.9,
O=C(Nc1ccc(F)cc1)OCc1cn(Cc2c(F)cccc2F)nn1,0.1,
COc1ccc(S(=O)(=O)N2CCN(Cc3ccccc3OC)CC2)cc1,-1.1,
C[C@H]1[C@@H](OC(=O)N2CCOCC2)CC[C@@]23CCCN2C(=O)CCC[C@@H]13,1.0,
C[C@H](CO)N1C[C@H](C)[C@H](CN(C)Cc2ccc(Oc3ccccc3)cc2)Oc2cc(Br)ccc2S1(=O)=O,13.3*,TTR inh HuH7=-7.4;TTR act confirm=-1.0
O=[N+]([O-])c1ccc(Br)c(CN2CCN(c3ncc(Cc4ccccc4)cn3)CC2)c1,-1.9,
CN(CC(=O)Nc1cccc(F)c1)C(=O)c1ccc(OCC2CCCO2)cc1 (stereo not given),-0.3,
CN(C)Cc1n[nH]c(=O)c2ccccc12,26.2*,TTR inh HuH7=-7.4;TTR act confirm=-0.5
O=S1(=O)c2c(cccc2N2CC[C@@H](O)C2)O[C@@H]2CCN1C2,1.4,
O=C(O)Cc1n[nH]c(=O)c2ccccc12,4.8,
CC(C(=O)Nc1ccc(C#N)cc1)N(C)CC(=O)Nc1cccc(F)c1 (stereo not given),9.9*,TTR inh HuH7=-9.4;TTR act confirm=-0.7
O=C(NC1CCCCN(Cc2ccc(Cl)cc2)C1=O)c1cccc([N+](=O)[O-])c1 (stereo not given),-0.8,
CC(=O)N(C)c1ccc(N=Nc2c(C)[nH]n(C(N)=S)c2=O)cc1,-0.8,
COc1cc(CCC(=O)OCC(=O)Nc2c(C)cc(C)cc2C)cc(OC)c1OC,2.1,
Cc1ccccc1CN1CCCCC(NC(=O)c2cc(-c3ccccc3)no2)C1=O (stereo not given),3.6,
CCc1nccn1CC(=O)c1ccc(O)c(O)c1,0.2,
SMILES,TTR transcr act,others
CCOc1ncccc1C(=O)N(CCC(C)C)c1c(N)n(Cc2ccccc2)c(=O)[nH]c1=O,17.4*,TTR inh HuH7=-5.1;TTR act confirm=-0.4
C=CC(=O)NC1CCCCN(C(C)C)C1=O (stereo not given),11.6*,TTR inh HuH7=-10.6;TTR act confirm=-0.6
COc1ccc(CN2C(=O)[C@@](O)(c3cccn3C)c3cc(Br)ccc32)cc1,-1.9,
O=C(C1CCCCC1)N1C[C@H](n2cc(-c3ccc(F)cc3)nn2)[C@@H](O)C[C@@H]1c1ccc(Cl)cc1,1.2,
O=C1CCc2cc(S(=O)(=O)Nc3ccc4c(c3)OCCO4)ccc2N1,-0.7,
COc1cccc(C(C)(O)c2nc(-c3cccc(C(=O)O)c3)cs2)c1 (stereo not given),1.5,
O=[N+]([O-])c1cccn2cc(-c3ccc(Br)cc3)nc12,10.9*,TTR inh HuH7=5.8;TTR act confirm=-0.7
CC(Oc1cccc2cccnc12)C(=O)N/N=C/c1ccccc1 (stereo not given),-2.2,
CCOC(=O)N/N=C\c1sccc1C,-1.0,
CCCC[C@H]1C2CC(OC(=O)Nc3ccccc3OC)C(C2)[C@H]2CCCCN21 (stereo not given in full),1.2,
COC(=O)[C@]12C[C@H](CC(=O)NCCCCc3ccccc3)C(=O)N(Cc3cccc4ccccc34)C1=C[C@H](C(C)C)O[C@@H]2C1CC1,0.4,
COc1ccccc1NC(=O)OC1CC2CC1[C@H]1CCCCN1[C@H]2C (stereo not given in full),0.8,
CC(C)N1CCCCC(NC(=O)c2cccs2)C1=O (stereo not given),2.7,
O=S(=O)(c1ccc(Cl)nc1)N(Cc1ccccc1)Cc1ccccc1,-2.7,
CCC(Sc1nc(N)c(NC(=O)c2ccc(Br)o2)c(=O)[nH]1)C(=O)O (stereo not given),12.4*,TTR inh HuH7=-9.7;TTR act confirm=0.1

# Compound activity from PubChem.
